# Assay results taken from the supplement of paper PMC12632987.
# B1: usp_38_diff_out_18_28_373 (protein)
# chain: SEEEREELKKRLEELEKRLDELIDRYVELANRVYEEHPDDEEKLRLLDEAADALGEAAYHLREARRLLREGGPPEEVKKELEKAEEALKKAEELLKELEE
# B2: usp_38_diff_out_18_28_380 (protein)
# chain: AEEERRRLEEELEALKAELDALITEATALATAKLEAHPDDAEVWALVDALFDALGAAAAALERARELLRAGAPPEEVRAALAEARAHIAEARALMAQLAA
# B3: usp_38_diff_out_18_28_370 (protein)
# chain: SEEERERLEERLAALKAELDALIDRATAAATAALEAHPDDAEVWALIDALFDALGAAAAALNEARRLLREGGDLEEVERLLEQAEAHLAQARALLAQLEA
# B4: usp_38_diff_out_18_28_394 (protein)
# chain: SAAERAALEAELAALEAELDALIDEATKAATEALTANPDSEEVWALVDALFDALGAAAAALRRARELLRAGGPLAEVQAALDEARKHLAEAKKLLKELKA
# B5: usp_38_diff_out_18_28_377 (protein)
# chain: MEEERERLERELEELRERLDELIDEATEASLKKLEEEPDSEEVWELIDRLFDALGAAAAALREARELLKAGGPLEEVQRLLEEARRHLEEAERLLEELKE
# B6: usp_38_diff_out_18_28_367 (protein)
# chain: SAAARAAAEARLAALTAELDELIDEATAEATAALTAHPDDAAVWALVDALFDALGAAAAALNRARELLREGGPLEEVEAALAQAEAELARARELLAQLRA
# B7: usp_38_diff_out_18_28_388 (protein)
# chain: SEEEREELRERLEELEKRLDALIDEATAVATAALTAHPDSAEVQALVAELFDALGAAAAALRRARELLRRGGPLEEVREALEEAERHLEEAERLLAELRA
# B8: usp_38_diff_out_18_28_393 (protein)
# chain: SEERRKELEERLKALEAELDALITEATAVATERLEAHPDDEAVWELVDALFDALGAAAAALREARELLRAGGDLEEVEALLDQAEAALAEAKALLAELKA
# B9: usp_38_diff_out_18_28_372 (protein)
# chain: SAAERAALEARLAALEAELNALIDEFVELAERVYEERADDEEALALLDRAWDALGAAAAALNRARELLREGGPAAEVQAQLDAAEAALAEAKALLAELKA
# B10: usp_38_diff_out_18_28_366 (protein)
# chain: SMEEREKLEKELEELKKELDALIDEATALATEALTAHPDDEEVWALVDELFDSLGKAAAHLNRARELLREGGPLEEVEKELKEAKEHLEKAKELLAKLKA
# B11: usp_38_diff_out_18_28_381 (protein)
# chain: AEARRAELERRLEELLRELNELIDEATKLATEKLTEHPDDEEVWELVDRLFDELGRAAAHLREARELLRAGAPAEEVEKELREAEEHLKRAKELLKELEA
# B12: usp_38_diff_out_18_28_395 (protein)
# chain: MEEERAKLEEELKKLEKELNELIDRATAAATAALTAHPDDADVWALVDALFDSLGAAAYHLREARELLREGGPLEEVKKELEKAKEHLKEAKALLAELEA
# B13: usp_38_diff_out_18_28_364 (protein)
# chain: SAAERAALEAELKALTAELDALIDEATEVATEKLTEHPDDEEVWELVDKLFDALGAAAAALNKARELLREGGPLEEVKKQLAKAKEALAEAKKLLEELKK
# B14: usp_38_diff_out_18_28_376 (protein)
# chain: SAAERARLEAELAALRAELDALIDEATATATEALEAHPDSEEVWALIDALFDALGAAAAALEEARRLLRAGGPLAEVQALLDRAREHLRRARELLAELKA
# B15: usp_38_diff_out_18_28_365 (protein)
# chain: SEEERRELERRLEELTRRLDELIDEATEAATEALTAHPDDEEVWELVDRLFDALGAAAAALNRARELLREGGPLEEVEEELEEAERHLREAERLLEELRE
# B16: usp_38_diff_out_18_28_382 (protein)
# chain: AAAEREKLEAELKKLEAELNKLIDEATELATKKLTEHPDDEEVWKLVDELFDALGKAAAALNRARELLRAGGPAEEVKKALEEAEKYMKEAKKLMEELKK
# B17: usp_38_diff_out_18_28_384 (protein)
# chain: DAAERAALEKELEELRKRLDELIDRAVEAATAALEAHPDDEAVWALVDALFDTLGAAAAALNEARALLKAGGDPAEVKAALEEARKALAEAERLLAELEA
# B18: usp_38_diff_out_18_28_375 (protein)
# chain: SAATRAALEAELAALEARLDALIDEYVALANRVYEEHPDDAEALALLDAAADALGAAAAALAEARRLLRAGGDPAEVRARLAEARAALAEAEALLAQLKA
# B19: usp_38_diff_out_18_28_378 (protein)
# chain: AAAERAALEAELAALRAELDALIDEATEAATRALEAHPDDEEVWALVDELFDTLGAAAAALNEARRLLKEGGDLAEVKAALAAARDALARARELLAELKA
# B20: usp_38_diff_out_18_28_389 (protein)
# chain: AAAARAALEAELAALRAELDALIDEATELATRKLEEHPDDEEVWELVDRLFDALGRAAAHLEEARRLLREGGDLAAVQAELDAARAALAEAKRLLEELKA
# B21: usp_38_diff_out_18_28_386 (protein)
# chain: EEERRRELERELRELERRLDELIDEAVAAATEALEAHPDDEEVWALVDELFDTLGRAAAALREARELLRAGGPLEEVERALREAREALERAERLLAELKA
# B22: usp_38_diff_out_18_28_387 (protein)
# chain: MEKEREELKKELEELRKRLDELIDRATEEATRALTAHPDDEEVWELIDRLFDTLGEAAAALNRARELLRAGGPLEEVKKELEKARKALEEAERLLEELEA
# B23: usp_38_diff_out_18_28_390 (protein)
# chain: EEEERERLERRLRELERELDALIDEATAAITEALTAHPDDEEVWALVDALLDSLGRAAAALNEARRLLAEGGPLEEVERALEEAERHLREAKALLAELKA
# B24: usp_38_diff_out_18_28_368 (protein)
# chain: SEEERRELERRLEELTKRLDELIDEATAESTRALTAHPDDEAVWALVDALFDALGAAAAALNRARELLREGGPLEEVQKELDRAEAALKEAEALLAELKA
# B25: usp_38_diff_out_18_28_371 (protein)
# chain: SAAERAALEARLAALEAELDALIDELVELAKEVYEEHADDEEKLALLDAAWDALGRAAGLLRRARELLREGGDPAEVAALLDAAEAALAEAKALLAELKK
# B26: usp_38_diff_out_18_28_383 (protein)
# chain: AEAERAELEKRLEELEKELNELIDEATEAATEKLEAEPDSEEVWELVDELFDELGKAAAKLREARELLRAGAPAEEVQKALEEAEEHLKRAKELLEELKE
# B27: usp_38_diff_out_18_28_385 (protein)
# chain: MEEERKKLEEELEKLKKELDKLIDEAVELATAALEAHPDDEAVWALVDALFDALGAAAAALNRARELLKAGGDPEEVKKELDKARAALKEAKALLAELKA
# B28: usp_38_diff_out_18_28_391 (protein)
# chain: SSAERERLERELERLERELDELIDEATAVATEKLEEHPDDEEVWRLIDELFDALGRAARALSEARRLLREGGPPEEVERALEEARRHLERARELLEELKE
# B29: usp_38_diff_out_18_28_369 (protein)
# chain: SAAERAALEAELAALTARLDALIDEATAEATRRLTEHPDDEEVWELVDELFDALGAAAAALREARELLREGGPLAEVQAALDRARAALARAEALLAELKA
# B30: usp_38_diff_out_18_28_379 (protein)
# chain: EEARREELERRLEELRRRLDELIDEATEAATEALTAHPDDEEVWELVDELFDTLGRAAAALERARRLLREGGPLEEVERALEEAERHLEEAEELLEELEE
# B31: usp_38_diff_out_18_28_374 (protein)
# chain: SEEEREELERRLRELEERLDELIDEYVELAERVYLEHPDDAEKLALLDAAADALGAAAYHLREARRLLREGGDPEEVERELEKAEEALEEAERLLEELKA
# B32: usp_38_diff_out_18_28_392 (protein)
# chain: MEEERERLERELEELRRRLDELIDEATAVATAKLEEHPDDEEVWALIDELFDALGAAAQALREARELLREGGDPEEVRRKLEEARRALEEAERLLAELKA
# Target: T1, USP38, Q8NB14
# T1 chain: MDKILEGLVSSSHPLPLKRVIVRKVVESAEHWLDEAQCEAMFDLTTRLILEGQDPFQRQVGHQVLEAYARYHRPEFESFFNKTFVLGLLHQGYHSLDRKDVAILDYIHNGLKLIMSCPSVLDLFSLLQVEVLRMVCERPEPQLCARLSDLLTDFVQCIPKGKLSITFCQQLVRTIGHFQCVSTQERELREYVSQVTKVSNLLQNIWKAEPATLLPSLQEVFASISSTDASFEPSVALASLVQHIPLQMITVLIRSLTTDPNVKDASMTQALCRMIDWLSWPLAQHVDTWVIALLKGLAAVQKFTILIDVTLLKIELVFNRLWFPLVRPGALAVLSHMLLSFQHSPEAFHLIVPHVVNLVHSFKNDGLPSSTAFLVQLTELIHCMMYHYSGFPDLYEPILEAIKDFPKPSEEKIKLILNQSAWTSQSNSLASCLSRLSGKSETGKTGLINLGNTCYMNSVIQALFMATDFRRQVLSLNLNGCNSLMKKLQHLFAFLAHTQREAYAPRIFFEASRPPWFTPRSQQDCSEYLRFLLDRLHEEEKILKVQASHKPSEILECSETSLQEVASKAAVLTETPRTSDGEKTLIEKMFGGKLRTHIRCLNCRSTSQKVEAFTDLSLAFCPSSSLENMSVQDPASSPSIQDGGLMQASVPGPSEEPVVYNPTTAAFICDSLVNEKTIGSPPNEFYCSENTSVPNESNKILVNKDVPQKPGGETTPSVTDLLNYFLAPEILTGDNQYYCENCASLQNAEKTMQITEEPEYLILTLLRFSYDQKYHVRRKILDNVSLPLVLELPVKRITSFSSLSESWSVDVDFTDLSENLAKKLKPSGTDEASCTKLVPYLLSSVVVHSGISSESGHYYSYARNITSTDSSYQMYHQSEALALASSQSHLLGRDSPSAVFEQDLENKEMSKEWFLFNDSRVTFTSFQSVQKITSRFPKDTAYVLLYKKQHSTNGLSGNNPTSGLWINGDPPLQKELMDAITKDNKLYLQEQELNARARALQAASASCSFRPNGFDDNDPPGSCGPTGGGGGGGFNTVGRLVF
# Assay: median log2 fold change of GCK-ALFA target abundance (FLAG IP / Myc IP barcode read proportion) (log2 ratio); each designed protein is fused to an ALFA-tag nanobody in HEK293 cells to bring the named protein to FLAG-tagged glucokinase (GCK); Myc marks an untargeted standard; higher = target protein stabilised (more abundant)
# Details: target protein: 3xFLAG-MCP-GCK-ALFA reporter; HEK293 landing pad (RPLP)
# How it was run: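 Binders fused to an ALFA nanobody were recombined as a library into HEK293 landing-pad cells, which were induced with 2 μg mL^−1 doxycycline and then transfected to express a FLAG-tagged target and a Myc-tagged standard. After 48 h, circular RNA barcodes recovered by anti-FLAG and anti-Myc immunoprecipitation of lysates were reverse transcribed, amplified and sequenced. Each binder's target abundance is the median log2 ratio of FLAG to Myc barcode read proportions, from barcodes present at ≥10^−7 in both replicates, binders carrying ≥3 barcodes per replicate, a 10^−6 pseudocount and pooled replicates.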
row,Binder,median log2 fold change
1,B1,0.0573
2,B2,-0.0972
3,B3,0.0316
4,B4,-0.118
5,B5,-0.388
6,B6,0.0424
7,B7,0.11
8,B8,-0.136
9,B9,-0.142
10,B10,-0.062
11,B11,-0.371
12,B12,-0.179
13,B13,0.391
14,B14,-0.0614
15,B15,0.239
16,B16,0.595

row,Binder,median log2 fold change
1,B17,0.0029
2,B18,-0.238
3,B19,-0.0434
4,B20,-0.314
5,B21,-0.0533
6,B22,-0.291
7,B23,0.124
8,B24,0.199
9,B25,-0.371
10,B26,-0.0589
11,B27,-0.282
12,B28,-0.315
13,B29,0.292
14,B30,-0.355
15,B31,-0.302
16,B32,-0.26
